According to ChEMBL document CHEMBL1157539, “Thousands of chemical starting points for antimalarial lead identification” (Nature, 2010):

What follows are molecules tested on Plasmodium falciparum (assay: GSK_TCMDC: Inhibition of Plasmodium falciparum 3D7 in whole red blood cells, using parasite LDH activity as an index of growth. Test compounds present at 2uM).
Assay type: functional

Question: CCCOc1cc(OCCC)cc(-c2ccc(C(=O)Nc3ccc4ccc(C)nc4c3)c(=O)[nH]2)c1 was tested. Which Inhibition did it give?
Answer: 100%

Question: How did the Inhibition turn out when CCCN(CCC)CCCNc1ccc(C(=O)Nc2ccc(OCC)cc2)cc1[N+](=O)[O-] was run?
Answer: 89%

Question: Which Inhibition does the source give for CC(C)N1CCC(N(Cc2ccc(-c3ccc(C(F)(F)F)cc3)cc2)C(=O)Cn2c(SCc3cccc(F)c3F)nc(=O)c3ccccc32)CC1.O=C(O)C(O)C(O)C(=O)O here?
Answer: 91%

Question: CC(C)N1CCN(C(=O)c2ccc(CNCCCN3CCN(c4cccc(Cl)c4Cl)CC3)s2)CC1.Cl was tested. Which Inhibition did it give?
Answer: 100%

Question: Cc1ccc(CN2CCCN(Cc3cccc(NC(=O)c4ccc(-c5ccccc5)cc4)c3)CC2)cc1C.O=C(O)C(F)(F)F was tested. Which Inhibition did it give?
Answer: 84%

Question: For CC(=O)c1ccccc1C(=O)N1CCOc2ccc(C(O)C(c3ccccc3)c3ccccc3)cc2C1 (stereo unspecified), which Inhibition is on record?
Answer: 96%

Question: Which Inhibition does the source give for CC(=O)N(C)c1cccc(C(=O)Nc2ccc(-c3cccc(-c4nc5cccc(C)c5[nH]4)c3)cc2)c1 here?
Answer: 97%

Question: O=C(/C=C/c1ccc(Cl)c(Cl)c1)N1CCC(CCN2CCC(c3c[nH]c4ccccc34)CC2)CC1 was tested. Which Inhibition did it give?
Answer: 100%

Question: Which Inhibition does the source give for CNCCNCc1ccc(-c2ccc(-c3nc4cccc(C)c4[nH]3)cc2)cc1.O=C(O)C(F)(F)F here?
Answer: 96%

Question: For CC(=O)Nc1ccc(C(=O)N2CCN(c3ccnc4cc(Cl)ccc34)CC2)cc1.O=C(O)C(F)(F)F, which Inhibition is on record?
Answer: 93%

Question: How did the Inhibition turn out when Nc1nccc2ccc(-c3ccnc(NCc4cccnc4)n3)cc12 was run?
Answer: 100%

Question: For CN(c1ccc(NC(=O)Nc2cc(C(F)(F)F)ccc2F)cc1)c1ccnc(NCCN2CCCC2)n1.O=C(O)C(F)(F)F, which Inhibition is on record?
Answer: 93%

Question: How did the Inhibition turn out when CC1=C(C(=O)OC(C)C)C(c2ccccc2Cl)C2=C(CC(c3ccccc3)CC2=O)N1 (stereo unspecified) was run?
Answer: 93%

Question: For CNC(=O)NC1=NC(C)(C)N(OCc2ccc(Cl)c(Cl)c2)C(NC(=O)NC)=N1, which Inhibition is on record?
Answer: 99%

Question: For O=C(Nc1ccc(-c2ccccc2)cc1)Nc1cccc(Cn2cnc(N3CCCNCC3)cc2=O)c1.O=C(O)C(F)(F)F, which Inhibition is on record?
Answer: 88%

Question: Cc1c(Cc2ccccc2Cl)cnc2nc(N)nc(N)c12.Cl was tested. Which Inhibition did it give?
Answer: 91%

Question: COc1ccc(CC2(CO)CCN(Cc3ccc(O)c(Cl)c3)CC2)cc1 was tested. Which Inhibition did it give?
Answer: 98%

Question: Which Inhibition does the source give for O=C(O)C(F)(F)F.O=C1COC(c2ccccc2)(c2ccccc2)CN1CC1CCN(Cc2ccc(O)cc2Cl)C1 (stereo unspecified) here?
Answer: 85%

Question: For CCCC(=O)c1cnc2c(OCCCc3c[nH]cn3)cccc2c1Nc1c(C)cccc1C, which Inhibition is on record?
Answer: 98%

Question: For O=C(Nc1ccccc1Oc1ccccc1)NC1CCN(c2ccnc3cc(Cl)ccc23)C1.O=C(O)C(F)(F)F (stereo unspecified), which Inhibition is on record?
Answer: 99%

Question: How did the Inhibition turn out when Cc1ccc2[nH]c(-c3ccc(C=CC(=O)NC4CCN(Cc5ccccc5)CC4)cc3)nc2c1 was run?
Answer: 100%

Question: With O=C(Nc1ccccc1)N(Cc1ccc(-c2cccc(CNC3CCCC3)c2)cc1)C1CCN(Cc2ccccc2)CC1.O=C(O)C(F)(F)F as the molecule, how does the Inhibition read?
Answer: 100%

Question: Which Inhibition does the source give for COC(=O)c1c(NC(=O)c2cccc(C(F)(F)F)c2)sc2c1CCN(Cc1ccccc1)C2.Cl here?
Answer: 84%

Question: O=C(O)C(F)(F)F.c1ccc2[nH]c(-c3ccc(-c4ccc(CNCCc5ccncc5)cc4)s3)nc2c1 was tested. Which Inhibition did it give?
Answer: 100%

Question: For Oc1ccccc1CN1CCC2(CCCN(Cc3ccccc3F)C2)C1 (stereo unspecified), which Inhibition is on record?
Answer: 98%

Question: COc1ccc(-c2ccc(NC(=O)c3ccc(C#N)cc3)cc2)cc1CN(C)CCO.O=C(O)C(F)(F)F was tested. Which Inhibition did it give?
Answer: 99%

Question: Which Inhibition does the source give for Nc1nc(N)c2c(Oc3cccc4ccccc34)cccc2n1 here?
Answer: 96%

Question: Which Inhibition does the source give for CN(C)c1ccc(NC2=NC(N)=NC(C)(C)N2)cc1 here?
Answer: 95%

Question: Which Inhibition does the source give for Nc1ncc(-c2cn[nH]c2)cc1-c1nc2ccc(Cl)cc2[nH]1 here?
Answer: 100%

Question: CN1CCCC(CN2CCN(Cc3cccc(-c4ccc(-c5nc6cc(F)ccc6[nH]5)cc4)c3)CC2)C1.O=C(O)C(F)(F)F (stereo unspecified) was tested. Which Inhibition did it give?
Answer: 100%

Question: How did the Inhibition turn out when CC(C)(C)c1ccc(NC(=O)c2ccc(CN3CCCN(Cc4cccc(C#N)c4)CC3)cc2)cc1.O=C(O)C(F)(F)F was run?
Answer: 99%

Question: For COc1ccc(-c2nc(NC(=O)CS(=O)(=O)c3ccccc3)sc2C)cc1, which Inhibition is on record?
Answer: 99%

Question: Which Inhibition does the source give for CCCc1cc(N2CCC(N3CCCC3)CC2)nc(Nc2ccc(Cl)cc2)n1 here?
Answer: 96%

Question: For CC(C)(CNCc1ccc(Cl)c(Cl)c1)c1nc(-c2ccc(Cl)c(O)c2)c(-c2ccncc2)[nH]1.Cl, which Inhibition is on record?
Answer: 100%

Question: How did the Inhibition turn out when COC(=O)c1cc2cccc(NC[C@@H](C)NC[C@H](O)c3cccc(Cl)c3)c2[nH]1 was run?
Answer: 98%

Question: With COc1ccc(CCNC(=O)c2ccc(-n3cc(NC(=O)c4cccnc4)cn3)cc2)cc1OC as the molecule, how does the Inhibition read?
Answer: 90%
